High-throughput results from PubChem BioAssay.
AmpC inh detg – qHTS Inhibitors of AmpC Beta-Lactamase (assay with detergent); AmpC hydrolysis of nitrocefin, absorbance 480 nm, 0.01% Triton; 370,000 compounds, 0.041% hits; Potency, µM (doses to about 114 µM), for inactives: at the top dose activity change, negative = inhibition, most hits filed as inhibitors;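 also: 0% = no-compound wells and -100% = no-enzyme wells; nearly all actives have a fitted effect of over 25% in size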
Target sequence (P00811 whole entry, looked up): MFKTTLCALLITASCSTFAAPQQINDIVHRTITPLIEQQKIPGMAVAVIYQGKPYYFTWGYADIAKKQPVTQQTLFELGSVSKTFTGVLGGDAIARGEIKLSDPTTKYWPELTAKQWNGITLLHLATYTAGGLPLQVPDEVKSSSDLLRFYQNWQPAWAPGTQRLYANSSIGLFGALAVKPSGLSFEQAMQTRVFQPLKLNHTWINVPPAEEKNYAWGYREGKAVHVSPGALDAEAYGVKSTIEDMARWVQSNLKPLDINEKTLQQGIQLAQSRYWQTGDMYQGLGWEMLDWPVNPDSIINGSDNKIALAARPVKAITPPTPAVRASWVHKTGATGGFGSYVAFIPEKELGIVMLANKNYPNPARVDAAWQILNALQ
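AmpC (5.3 nM in the dispensed reagent) in 20 mM phosphate pH 7.0 with 0.01% (detergent screen) or 0.0001% Triton X-100 was preincubated with compounds for 15 min at room temperature. Nitrocefin was then added from an 800 uM solution, and hydrolysis was followed at 480 nm.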
Pf growth 96h – Primary qHTS for delayed death inhibitors of the malarial parasite plastid, 96 hour incubation. P. falciparum luciferase reporter growth, 96 h. Potency, µM (top dose mostly 28.7 µM), for inactives: at the highest dose activity change, negative = inhibition, hits mostly inhibitors. 320,000 compounds, 6.9% hits. AID 504834, 2011
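Luminescence readout: decreased luciferase signal marks inhibited growth of reporter-expressing P. falciparum in infected red cells (2% hematocrit, 0.05% parasitemia final), exposed to compound two generations (96 h, 37 C, 5% CO2).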
Pf growth 48h – Primary qHTS for delayed death inhibitors of the malarial parasite plastid, 48 hour incubation. P. falciparum luciferase growth in erythrocytes, 48 h. 310,000 compounds, 5.9% hits. AID 504832, 2011. Potency, µM (highest dose often 28.7 µM), for the others: at the highest dose activity change, negative = inhibition, hits mostly inhibitors
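Luciferase-expressing parasites in RBCs, 2% Hct / 0.1% parasitemia final; RPMI 1640 + 0.5% Albumax; 37 C, 5% CO2, one generation; luminescence read-out, lower signal = inhibition.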
HCV inh – qHTS Assay for Inhibitors of Hepatitis C Virus (HCV). Huh7.5.1 HCVcc-Cre infection, luciferase reporter, 44 h. Potency, µM (top dose mostly 41.8 µM), for the others: at the top dose activity change, negative = inhibition, most hits filed as inhibitors. 340,000 compounds, 3.4% hits. AID 651820, 2012
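Infectious HCVcc-Cre (~0.5 moi) was added to cells just after compound, with cells seeded 4 h earlier at 1,000 per well. Luciferase activity after 44 h culture reported infection; substrate was incubated 15 min at room temperature before reading.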
AmpC no deterg – qHTS Inhibitors of AmpC Beta-Lactamase (assay without detergent); 330,000 compounds, 0.52% hits; AID 485341, 2010; Potency, µM (top dose mostly 57.1 µM), for inactives: top-dose activity change, negative = inhibition, hits mostly inhibitors; P00811; AmpC nitrocefin hydrolysis, absorbance 480 nm, 0.0001% Triton;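 also: plate controls were no compound for no effect and no enzyme for full effect; nearly all actives have a fitted effect of over 20% in size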
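20 mM phosphate pH 7.0 + 0.01% (detergent screen) or 0.0001% Triton X-100; 5.3 nM AmpC reagent; cpd preinc 15 min RT; nitrocefin (800 uM stock) to start; A480 q20 s × 4 min; Activity was normalised to no-enzyme and no-compound control wells.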
AMA1-RON2 inh – qHTS for Inhibitors of AMA1-RON; Towards Development of Antimalarial Drug Lead: Primary Screen; Plasmodium falciparum AMA1 (3D7) - RON2 peptide interaction; AlphaScreen AMA1-biotinylated RON2 peptide binding; Potency, µM (series often up to 58.2 µM), without a hit: at the highest dose activity change, negative = inhibition, actives largely listed as inhibitors; 360,000 compounds, 0.2% hits;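 also: 0% = vehicle wells and -100% = peptide control; nearly all actives have a fitted effect of over 45% in size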
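AMA1 (3D7) with his tag at 25 nM final met compounds first, then biotinylated RON2 peptide at 25 nM; detection used donor plus acceptor beads, 10 µg/mL apiece, read by AlphaScreen after 30 min at room temperature.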
An asterisk follows results filed as active; ? = inconclusive; nt = no result shown. The list is not random: actives were taken first. Their share in the collection is about 11%. Calls follow the shape of the dose curve; as a rule, active = well fitted curve in the direction sought with a large enough effect; inconclusive = small, poorly fitted or top-dose-only effect, or another doubt; inactive = no such curve, though single readings can be large; an effect the other way counts as inactive or inconclusive. Unless noted, % is scaled to controls: 0 for no effect and ±100 for the full control effect; potency is read from the fitted curve at half-maximal effect.

SMILES	AmpC inh detg	Pf growth 96h	Pf growth 48h	HCV inh	AmpC no deterg	AMA1-RON2 inh
Oc1ccccc1-c1cc(-c2ccccc2)n[nH]1	nt	nt	nt	?	-24%	91%
O=NNc1nc2ccccc2n1Cc1ccccc1	-4%	13µM*	?	?	-21%	64%
COc1cc(NC(=O)Cc2ccc(S(=O)(=O)N3CCOCC3)s2)c(OC)cc1Cl	-5%	8.3µM*	?	6%	85%	-21%
O=C(Cc1csc(NC(=O)c2ccc(F)cc2)n1)NO	-12%	8.3µM*	?	2%	-10%	87%
CC1(C)OC1COc1c2ccoc2cc2oc(=O)ccc12 (stereo not drawn)	7%	0.37µM*	-3%	-9%	-11%	2%
COc1ccc(C2N=C(N)N=C(N)N2c2ccc(C)cc2)cc1 (stereo not drawn)	0%	5.9µM*	nt	-5%	-23%	-5%
COC(=O)C1=CN(c2ccc(F)cc2)C=C(C(=O)OC)C1c1cccc(Br)c1	-6%	-14%	12µM*	?	-9%	32%
CC1Sc2ccc(S(=O)(=O)CCC(=O)N3CCc4ccccc43)cc2NC1=O (stereo not drawn)	-12%	17µM*	-1%	3%	-18%	-13%
Cc1ccc(NC(=O)c2ccc(NC(=O)N3CCSc4ncccc43)cc2)cc1Cl	-6%	nt	nt	nt	nt	nt
Cc1ccc(-n2ncc(C(=O)NCCN3CCc4ccccc4C3)c2C2CCN(C(=O)OC(C)(C)C)CC2)cc1	15%	nt	nt	nt	nt	nt
COc1cccc(C(=O)Nc2ccc(-n3nncc3C(C)(C)C)cc2)c1	0%	18%	-1%	-9%	-25%	-3%
O=c1oc2c(O)cccc2cc1-c1nc2ccccc2[nH]1	3%	-11%	183%	-9%	-13%	0%
Cc1oc2cc3oc(=O)c(CCC(=O)NCCCN4CCOCC4)c(C)c3cc2c1C	-5%	?	-16%	1.6µM*	68%	-10%
O=C1C(=O)N(CCCc2ccccc2)c2ccccc21	-13%	10µM*	?	-22%	?	-12%
CCOc1ccccc1CNC(=O)c1ccc(NC(=O)N2CC(C)Sc3ccccc32)cc1 (stereo not drawn)	-6%	nt	nt	nt	nt	nt
CC[C@H]1CN2CCc3cc(OC)c(OC)cc3[C@H]2C[C@@H]1C[C@@H]1NCCc2cc(OC)c(OC)cc21	nt	0.067µM*	0.067µM*	nt	nt	nt
Cc1ccc(C)c(OCc2nnc(NC(=O)c3ccco3)s2)c1	-7%	10µM*	8%	2%	-14%	6%
CN(C)C1(CNC(=O)COc2ccc([N+](=O)[O-])cc2)CCCCC1	-9%	nt	nt	nt	nt	nt
Cc1nn(Cc2ccc(Cl)c(Cl)c2)c(C)c1NC(=O)c1cc(-c2ccc3c(c2)OCO3)on1	6%	65%	-16%	?	-15%	5%
Cn1nc(C(F)(F)F)c2cc(C(=O)Nc3ccc(F)c(Cl)c3)sc21	-7%	2.1µM*	3.3µM*	?	-23%	4%
O=C(Nc1cccc(C(=O)OCc2cc(=O)n3nc(C4CC4)sc3n2)c1)c1ccc(F)cc1	-6%	nt	nt	nt	nt	nt
O=C(CCC1N=C2c3ccccc3N=C(SCc3cccc(F)c3)N2C1=O)NCCc1ccccc1 (stereo not drawn)	-3%	nt	nt	nt	nt	nt
Cc1cc(C)n2nc(SCC(=O)c3c(N)n(CC(C)C)c(=O)n(C)c3=O)nc2n1	7%	?	4.7µM*	-1%	-18%	3%
CCn1c(=O)c2sccc2n2c(CCCC(=O)N3CCN(c4ccc(OC)cc4)CC3)nnc12	-2%	nt	nt	nt	nt	nt
Cc1ccc(OCc2nnc(SCC(=O)N3CCc4ccccc43)n2C)cc1	nt	nt	nt	0%	nt	1%
CN(C(=O)CSc1nnc(-c2ccccc2F)o1)C1CCCCC1	25%	nt	nt	nt	nt	nt
